Activity calls are given as the source filed them.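 How the source made its calls: active means a thermal shift above zero, meaning the compound raised the protein's melting temperature; inactive means the rest.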
molecular target: Luciferin 4-monooxygenase (Photinus pyralis) (UniProt P08659); experiment: Thermal Shift Assay for Inhibitors of FLuc (Firefly Luciferase, Photinus pyralis) in Absence of ATP; conditions: purified FLuc, SYPRO Orange thermal shift, no ATP; at 200 µM; active compounds read high
From the text: Firefly (Photinus pyralis) luciferase (FLuc) is widely used as a reporter in biological assays. […] In order to determine if FLuc thermal stabilization parallels inhibitor potency, a fluorescence-based thermal denaturation assay was developed in this present study. An environmentally sensitive fluorescence dye, SYPRO Orange (Invitrogen, presently Life Technologies) was utilized to monitor the fluorescence change as a function of temperature. The dye preferentially binds to the hydrophobic regions of the protein, and its high signal-to-noise ratio, large Stokes shift and high excitation wavelength make it ideal for thermal shift application. In this assay, the melting temperature (Tm) (the inflection point of the protein melt transition) was assessed for each sample tested. Differences in the Tm between controls and compound-containing samples were determined (the thermal shift or delta Tm), and compounds were ranked by the degree of their thermal shift at the top concentration (200 uM). […] FLuc catalyzes light production in bioluminescent organisms. The reaction requires luciferin, ATP and O2 as substrate, and it includes the formation of a luciferyl-AMP intermediate and the subsequent production of light, AMP, oxyluciferin and CO2. In this study, PTC124 and analogues were evaluated for their potential to stabilize FLuc in the absence and presence of ATP. This particular BioAssay is in the absence of ATP. See related BioAssay "Thermal Shift Assay for Inhibitors of FLuc (Firefly Luciferase, Photinus pyralis) in the Presence of ATP" See [6] for more details on this assay and related studies. Welch, et al. PTC124 targets genetic disorders caused by nonsense mutations. Nature 447 (2007) 87-91. D.S. Auld, N. Thorne, W.F. Maguire, and J. Inglese, Mechanism of PTC124 activity in cell-based luciferase assays of nonsense codon suppression. […]
Assay Protocol: 1.8 uM FLuc was tested in Tris-acetate buffer (pH 7.6) or phosphate buffer saline (pH 7.4). […] Fluorescence intensity changes (Ex 490/Em 575 nm) were monitored with a charge-coupled device (CCD) camera. […]

Chain of Luciferin 4-monooxygenase (Photinus pyralis) (P08659 whole entry, looked up): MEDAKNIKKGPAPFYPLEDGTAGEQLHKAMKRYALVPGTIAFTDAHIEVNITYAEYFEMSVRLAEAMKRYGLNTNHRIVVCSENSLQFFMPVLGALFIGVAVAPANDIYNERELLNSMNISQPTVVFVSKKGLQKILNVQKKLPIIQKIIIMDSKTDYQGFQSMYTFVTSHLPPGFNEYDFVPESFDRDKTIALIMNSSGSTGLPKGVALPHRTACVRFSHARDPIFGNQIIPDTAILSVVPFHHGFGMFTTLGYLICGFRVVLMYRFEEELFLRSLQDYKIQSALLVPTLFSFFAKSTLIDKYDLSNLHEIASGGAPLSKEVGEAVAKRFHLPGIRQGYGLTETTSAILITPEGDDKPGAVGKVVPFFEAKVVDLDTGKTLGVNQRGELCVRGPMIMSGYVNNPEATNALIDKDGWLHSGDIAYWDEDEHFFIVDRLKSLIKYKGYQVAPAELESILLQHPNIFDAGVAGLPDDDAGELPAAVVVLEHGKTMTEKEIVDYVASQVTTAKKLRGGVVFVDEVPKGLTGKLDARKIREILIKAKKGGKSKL

Q: For Nc1ncnc2c1ncn2[C@@H]1O[C@H](COP(=O)(O)OC(=O)c2cccc(-c3noc(-c4ccccc4F)n3)c2)[C@@H](O)[C@H]1O, which thermal shift (delta Tm) is on record?
A: 28.3 °C (active)

Q: For O=C(O)c1ccc(-c2noc(-c3ccccc3F)n2)cc1, which thermal shift (delta Tm) is on record?
A: 5.87 °C (active)

Q: How did the thermal shift (delta Tm) turn out when NC(=O)c1cccc(-c2noc(-c3ccccc3F)n2)c1 was run?
A: 2.84 °C (active)

Source: PubChem BioAssay AID2229 (National Center for Advancing Translational Sciences (NCATS), 2010)
